Sampled rows, rich in hits. Any-hit rate of the full collection: about 15%.
ELG1 DNA repair: qHTS screen for small molecules that inhibit ELG1-dependent DNA repair in human embryonic kidney (HEK293T) cells expressing luciferase-tagged ELG1 | HEK293T ELG1-luciferase reporter, luminescence, 16 h; DNA damage induced by 5-fluorouridine | Potency, µM (top dose mostly 46.1 µM), inactives show top-dose activity change, negative = inhibition, usual class: inhibitors | actives 2.3% (n = 330,000) | AID 504467, 2011; note: nearly all actives have a fitted effect of over 55% in size
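Quantitative HTS, concentration-response format. 2,000 cells/well co-treated with 5-fluorouridine and compound, 16 hr in 5% CO2 at 37 °C; ONE-Glo luminescence read after 30 min.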
Gal4-VP16 FLuc: VP16 counterscreen qHTS for inhibitors of ROR gamma transcriptional activity; Drosophila S2 Gal4-VP16 UAS-luciferase, luminescence, 20 h; Potency, µM (doses to about 53.6 µM), for inactives: at the highest dose activity, negative = inhibition, usual class: inhibitors; actives 3.5% (n = 310,000); AID 2546, 2010;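 note: Gal4-VP16 expression switched on by copper sulfate through the metallothionein promoter; nearly all actives have a fitted effect of over 50% in size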
RORg inh: qHTS for inhibitors of ROR gamma transcriptional activity. Potency, µM (highest dose often 53.6 µM), inactives show at the highest dose activity change, negative = inhibition, usual class: inhibitors. Nuclear receptor ROR-gamma (Mus musculus), P51450. actives 5.4% (n = 310,000). Drosophila S2 Gal4-RORgamma UAS-luciferase reporter, 20 h. AID 2551, 2010; note: nearly all actives have a fitted effect of over 60% in size
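Read-out: Photinus luciferase luminescence; inhibitors lower reporter signal. Insect Schneider cells with Gal4-ROR gamma fusion under metallothionein promoter, UAS reporter; 700 uM final copper sulfate induction, 20 hr, ambient temperature.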
ALOX12 inh: Primary qHTS assay for inhibitors of human arachidonate 12S-lipoxygenase (ALOX12): Round 2; Polyunsaturated fatty acid lipoxygenase ALOX12 (Homo sapiens), P18054; purified 12hLO, xylenol orange hydroperoxide absorbance; Potency, µM (top dose mostly 108 µM), inactives show at the highest dose activity change, negative = inhibition, usual class: inhibitors; actives 1.1% (n = 580,000); AID 1671190, 2021
Target sequence (P18054 whole entry, looked up): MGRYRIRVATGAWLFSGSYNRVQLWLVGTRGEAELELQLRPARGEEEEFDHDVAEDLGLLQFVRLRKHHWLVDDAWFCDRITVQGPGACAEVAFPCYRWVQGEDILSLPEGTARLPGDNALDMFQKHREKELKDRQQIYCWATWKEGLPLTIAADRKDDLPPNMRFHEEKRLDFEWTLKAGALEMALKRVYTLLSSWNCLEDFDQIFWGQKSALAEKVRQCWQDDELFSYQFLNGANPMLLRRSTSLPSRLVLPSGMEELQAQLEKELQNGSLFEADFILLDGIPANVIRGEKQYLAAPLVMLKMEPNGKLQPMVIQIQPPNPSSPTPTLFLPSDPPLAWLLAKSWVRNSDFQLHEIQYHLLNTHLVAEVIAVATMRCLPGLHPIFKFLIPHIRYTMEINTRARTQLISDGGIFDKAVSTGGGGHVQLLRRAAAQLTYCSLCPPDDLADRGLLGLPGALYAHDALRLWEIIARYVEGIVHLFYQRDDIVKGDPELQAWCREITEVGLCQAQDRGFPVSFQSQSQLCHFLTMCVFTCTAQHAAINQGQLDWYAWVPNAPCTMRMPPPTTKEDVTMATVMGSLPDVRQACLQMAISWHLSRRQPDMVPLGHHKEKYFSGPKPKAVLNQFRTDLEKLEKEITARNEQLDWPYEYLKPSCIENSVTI
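Hydroperoxide product was detected by ferrous iron/xylenol orange as the 573 to 405 nm absorbance ratio. Arachidonic acid at 40 uM (final) was turned over for 30 min at room temperature by 150 nM human 12hLO, pH 7.0 Hepes buffer, after 15 min compound preincubation.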
DT40 TDP1 CPT: qHTS for Inhibitors of human tyrosyl-DNA phosphodiesterase 1 (TDP1): qHTS in cells in presence of CPT; AID 686979, 2013; Potency, µM (series often up to 46.2 µM), for the others: top-dose activity change, negative = growth inhibition, hits mostly inhibitors; chicken DT40 Tdp1-/-;hTDP1 cells + 20 nM CPT, ATP luminescence, 48 h; actives 12% (n = 420,000); note: nearly all actives have a fitted effect of over 55% in size
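Cell growth measured by CellTiter-Glo luminescence after a minimum 48 h, 37 C compound exposure with 20 nM CPT in Tdp1-knockout DT40 cells stably expressing hTDP1, seeded 400/well; qHTS titration format.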
DT40 TDP1 no CPT: qHTS for Inhibitors of human tyrosyl-DNA phosphodiesterase 1 (TDP1): qHTS in cells in absence of CPT; DT40 Tdp1-/- hTDP1 cells, no CPT, ATP luminescence, 48 h; Potency, µM (titrated, usually from 46.2 µM), for inactives: at the highest dose activity change, negative = growth inhibition, most hits filed as inhibitors; actives 15% (n = 420,000); note: nearly all actives have a fitted effect of over 55% in size
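Camptothecin absent (DMSO only). Human TDP1-complemented DT40 knockout cells, 400 cells/well, 37 °C for minimum 48 hr; ATP measured via CellTiter-Glo, 30 min dark incubation, luminescence.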
The depositor's hits bear a star; i = inactive; ? = inconclusive; / = not tested or not shown; [ ] = dose if it differs, or a comment. Calls come from the whole dose curve; as a rule, active = well fitted curve in the direction sought with a large enough effect; inconclusive = small, poorly fitted or top-dose-only effect, or another doubt; inactive = no such curve, though single readings can be large; an effect the other way counts as inactive or inconclusive. % is set by controls: 0 for no effect and ±100 for the full control effect; potency is the fitted concentration of half-maximal effect.

SMILES | ELG1 DNA repair | Gal4-VP16 FLuc | RORg inh | ALOX12 inh | DT40 TDP1 CPT | DT40 TDP1 no CPT
CCn1c(SCC(=O)NCc2ccco2)nc2ccccc2c1=O | 8% | 20% | 0% | -8% | -4% | -1%
CCCCCCNCCN1CCOCC1 | / | / | / | 34% | / | /
CC(C)(C)NC(=O)NC(=O)CN1CCN(c2ncc(C(F)(F)F)cc2Cl)CC1 | 7.3µM* | -3% | -2% | -39% | ? | 18µM*
COc1cc(C)c(NC(=S)Nc2ccc(C)c(Cl)c2)cc1OC | 0% | ? | 11µM* | ? | 0% | -24%
CC1CC(C)(C)NC(=S)N1CC(=O)N(C)Cc1ccccc1 (centres undefined) | 9% | -20% | 18µM* | ? | 30% | -3%
CCN(CC)C(=S)SCCOc1cccc(C)c1 | / | / | / | 2% | / | /
CCc1ccccc1NC(=O)CN(C)C(=O)COc1ccc2oc3c(c2c1)CCCC3 | / | / | / | 9% | / | /
CCOc1ccc(S(=O)(=O)N2CCCCC2)cc1NC(=O)Cc1cc(OC)c(OC)c(OC)c1 | / | / | / | -4% | -14% | -19%
O=C(Nc1ncc(S(=O)(=O)c2ccc([N+](=O)[O-])cc2)s1)c1ccc2ccccc2c1 | -23% | ? | -35% | -21% | 16µM* | ?
CCCN(CCC)C(=O)CSc1c2c(nc3ccc(Cl)cc13)CCCC2 | / | / | / | 0% | 18µM* | ?
CN(C)Cc1cccc(-c2cc3c(ccn3Cc3ccncc3)c(N3CCOCC3)n2)c1 | / | / | / | 17%[176 µM] | / | /
COc1ccc(S(=O)(=O)N2CCc3nc4cc[nH]n4c(=O)c3C2)cc1Cl | / | / | / | 1% | / | /
O=C(NNc1ncc(C(F)(F)F)cc1Cl)c1c(Cl)cccc1Cl | 16% | 2.8µM* | 0.89µM* | -19% | 4.1µM* | 4.1µM*
COc1ccc(N(CC(=O)Nc2cc(Cl)ccc2C)S(=O)(=O)c2c(C)n[nH]c2C)cc1 | -17% | 2% | 2% | -25% | 4.1µM* | 5.2µM*
Cc1ccc2c(c1)NC(=O)C2(O)C(F)(F)F (centres undefined) | / | / | / | 0% | / | /
COc1cc(NC(=S)NC(=O)c2cc(C)cc(C)c2)ccc1NC(=O)c1cccs1 | ? | 1.8µM* | 2µM* | ? | ? | ?
CSc1ncccc1C(=O)Nc1ccc(OC(F)(F)F)cc1 | 3% | -8% | 19% | i | ? | 15µM*
CCN(CC)CCN(Cc1cc2cc3c(cc2[nH]c1=O)OCCO3)C(=S)NCCCN(C)C | ? | -1% | 13% | 0% | 5% | 11%
COc1ccc(-c2ccc3nccn3c2)cc1 | / | / | / | -15% | -19% | ?
CCN(CC)CCn1c(=N)n(CC(=O)c2ccc(Br)s2)c2ccccc21 | ? | 0% | -5% | ? | 5.8µM* | 7.3µM*
COc1cc(Br)cc(CN2CCN(C=O)CC2)c1O | -2% | 12% | -26% | ? | 26µM* | ?
COc1ccc(-c2nnc3ccc(N4CCC(c5ccccc5)CC4)nn23)nc1 | / | / | / | 32%[176 µM] | / | /
COc1cc(/C=N/O)ccc1OCc1ccc(C(=O)O)cc1 | ? | 4µM* | 1µM* | -18% | -28% | -26%
Cc1ccc2c(c1)C(=O)C1(O)CCN(c3ccccc3)C1=N2 (centres undefined) | / | 3% | 29% | 6%[176 µM] | 8.9µM* | 6.3µM*
CCN1CCN(Cc2c(O)ccc3c(C)c(-c4ccccc4)c(=O)oc23)CC1 | / | / | / | -5% | ? | 16µM*
SMILES | ELG1 DNA repair | Gal4-VP16 FLuc | RORg inh | ALOX12 inh | DT40 TDP1 CPT | DT40 TDP1 no CPT
O=C(NNC(=O)c1ccccc1-n1cccc1)c1ccc(Cl)cc1 | 0% | -14% | 14% | 0% | 5% | -11%
CCN(CC)C(=O)c1ccc(C(=O)c2c(C)cc(C)cc2C)cc1 | ? | ? | 9% | 1% | 18µM* | 21µM*
O=C1NCCOC(=O)[C@H](Cc2ccc(F)cc2)C/C=C\C[C@H]1CC(=O)N(CCO)Cc1ccccc1 | ? | / | / | 0% | 8.2µM* | 9.2µM*
O=C1CCN(CCc2ccccc2)CCN1[C@H](CO)Cc1ccccc1 | -1% | 1% | 13% | -8% | -21% | -26%
CC1(C(=O)N2CCC(c3ccccc3)CC2)CCc2cnc(Nc3ccncc3)nc21 (centres undefined) | / | / | / | 19%[176 µM] | / | /
CCn1cc(C(=O)N2CCCC(N3CCN(c4cccc(C(F)(F)F)c4)CC3)C2)cn1 (centres undefined) | 14% | -10% | 44% | 10% | ? | ?
CC(C)(C)OC(=O)Nc1ncnc2c1ncn2C1OC(CO)C2OC(C)(C)OC21 (centres undefined) | 19% | -6% | -5% | -2% | 12% | -18%
CC(C)CC(=O)NCCc1ccsc1 | / | / | / | 15% | / | /
O=C(C1CCCC1)N1CCn2c(nn(-c3ccncc3)c2=O)C1 | / | / | / | 19%[176 µM] | / | /
CCOC(=O)N1CCN(Cc2ccc3c(c2)CN(C(=O)c2cc(-c4ccccc4)on2)CCO3)CC1 | / | / | / | 18% | -6%[9.04 µM] | 21µM*
COC(=O)c1ccc(Nc2cc(C)nc3ccccc23)cc1 | ? | ? | -45% | -3% | ? | 18µM*
COC(=O)C1C(=O)C2=C(CC1C)NC(C)=C(C(=O)OCCOc1ccccc1)C2c1ccc(C)o1 (centres undefined) | 23µM* | -4% | -37% | 8% | 23µM* | 16µM*
CCOC(=O)C1CCN(c2c([N+](=O)[O-])c(C(Cl)Cl)nn2-c2ccccc2)CC1 | -4% | 0% | 32% | -15% | ? | ?
Cc1ccc(NC(=O)N2CCN(c3nnc(C)c4c(C)n(-c5ccccc5)nc34)CC2)cc1Cl | / | / | / | ? | -25% | -6%
CCc1cn(C[C@H](NC(=O)c2ccco2)C(=O)O)c(=O)[nH]c1=O | / | / | / | 0%[176 µM] | / | /
N#C/C(=C\c1cn(-c2ccccc2)nc1-c1cccnc1)c1nnc2n1CCCCC2 | 21µM* | -3% | 5% | 0% | ? | ?
CCOC(=O)C(C)N1C(=O)S/C(=C/c2ccc3c(c2)n(C)c(=O)n3C)C1=O (centres undefined) | 3% | -13% | -7% | -4% | ? | ?
Cn1ncc2c(C(=O)NC3CC3)cc(-c3ccc(F)cc3)nc21 | / | / | / | 4%[6.33 µM] | / | /
COc1ccc(S(=O)(=O)N(C)c2ccc(C(=O)N3CCOCC3)cc2)cc1 | 1% | -2% | -5% | 0% | -21% | ?
Cc1ccc(C)c(N2CCN(CCCNC(=O)c3cnn(-c4ccc(F)cc4)c3C3CCN(C(=O)OC(C)(C)C)CC3)CC2)c1 | / | / | / | ? | 4.1µM* | 3.3µM*
Cc1cccc(C(=O)NC(=S)Nc2cccc3nc(C)ccc23)c1 | 6% | 10µM* | 7.1µM* | -18% | ? | ?
C#CCNC(=O)c1ccccc1NC(=O)c1nc(Cl)ccc1Cl | / | / | / | -2% | / | /
Cc1nc2ccc(NC(=O)c3ccc(Cl)c(NC(=O)c4cccs4)c3)cc2s1 | -20% | -9% | 22% | 6% | ? | 21µM*
CC(=O)Nc1ccc(C(=O)N2CCN(c3ccc(C=O)cc3)C(=O)C2)cc1 | / | / | / | 6%[6.33 µM] | / | /
